This is part of a sample that, as a whole, favours compounds with a hit. Of some 83,000 tested, about 20% had one in any assay.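 Plates (96-well) were seeded with cells, treated with compound at one concentration, and incubated for 48 hours before percent growth was determined.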 A number with no mark means an inactive call. Calls of active or inactive are those of the source. The calls were made as follows: active = growth percent below 10; inactive = the rest.

The assay concerns HL-60(TB) leukemia. The assay can be described thus: NCI-60 one-dose screen, 48 h (100 = growth as untreated, 0 = no growth, -100 = all killed). The note with it: 10 µM unless noted.
`COc1ccc(-c2nc3c(c(-c4ccc(Cl)cc4)nn3-c3ccccc3)c(-c3ccccc3)c2C#N)cc1`: the growth is 114%.
For the compound `c1ccc(-c2nc(Nc3ccc(-c4nc5ccccc5[nH]4)cc3)nc(N3CCOCC3)n2)cc1`, the growth was -32.7% (active).
With `NCCCN` the figure was 98.8%; with `CC1(C)CC[C@]2(C(=O)Nc3ccccn3)CC[C@]3(C)C(=CC[C@@H]4[C@@]5(C)C/C(=C/c6ccncc6)C(=O)C(C)(C)[C@@H]5CC[C@]43C)[C@@H]2C1`, -0.971% (active).
With `CC1(C)CC(=O)c2c(nc3ccc(Cl)cc3c2-c2ccccc2)C1` the figure was 82.3%; with `COc1ccc(/C=C/c2nc(Nc3cccc(NC(C)=O)c3)c3ccccc3n2)cc1`, 78.5%; with `COC1(CC[C@@H](C)COC2OC(CO)C(O)C(O)C2O)O[C@H]2C[C@H]3[C@@H]4CC=C5C[C@@H](OC6OC(CO)C(OC7OC(C)C(O)C(O)C7O)C(O)C6OC6OC(C)C(O)C(O)C6O)CC[C@]5(C)[C@H]4CC[C@]3(C)[C@H]2[C@@H]1C` (stereo not given in full), 27.1%.
To `Cc1c2cnccc2c(C)c2c1c1cc(C3OCCCO3)ccc1n2C` belongs -4.04% (active); to `NNC(=O)C1CC2c3ccccc3C1c1ccccc12` (stereo not given), 113%; to `CS(=O)(=O)Nc1cc(-c2ccc3ncnc(Nc4ccc(F)c(Cl)c4)c3c2)cnc1Cl`, 1.75% (active).
Consider `O=c1oc2ccccc2cc1-c1nn(-c2ccccc2)cc1-c1nn[nH]n1`, for which the growth was 96.8%.
As to `Cc1cccc(Cl)c1NC(=O)c1cnc(Nc2cc(N3CCOCC3)cc(N3CCOCC3)c2)s1`, the growth is 45.3%.
For the compound `COC1OC(C(COC(C)=O)OC(C)=O)C(OC(C)=O)C(OC(C)=O)C1OC(C)=O` (stereo not given), the growth is 132%.
To `C#C[C@@]1(O)[C@@H](CO)O[C@@H](n2cc(Cl)c3c(N)ncnc32)[C@@H]1O` belongs -56.8% (active); to `Cc1cc(NS(=O)(=O)c2ccc(NC(=O)COc3ccc(-c4cc5ccccc5[nH]4)cc3)cc2)no1`, 7.86% (active).
With `C/C=C/C1OC23CCCCC2C(C#N)(C(=N)O3)C1(C#N)C#N` (stereo not given) the figure was 106%; with `Nc1cc(-c2ccccc2)ccc1O`, 49.7%; with `COc1cc2ncnc(Nc3ccc(S(=O)(=O)Nc4nccs4)cc3)c2cc1OCCCN1CCOCC1`, 112%.
`Clc1ccc(Nc2ccnc(NCCNc3ccnc4cc(Cl)ccc34)n2)cc1`: the growth is -71% (active).
Take `C=C1C(=O)O[C@H]2[C@H]1CC/C(COC(=O)NCCCCCCCCNC(=O)OC/C1=C/CC[C@@]3(C)O[C@H]3[C@H]3OC(=O)C(=C)[C@@H]3CC1)=C\CC[C@@]1(C)O[C@@H]21`: the growth is -50.2% (active).
With `COc1ccc(C(=O)c2cc(OC)c(OC)c(OC)c2)cc1/C=C/C(=O)c1ccc2c(c1)OCO2` the figure was 27.5%; with `C=C1SC(=Nc2ccccc2Cl)N(C(=O)c2sc3ccccc3c2Cl)C1(C)C`, 1.29% (active).
As to `O=C1OCc2cccc3cccc1c23`, the growth was 84.9%.
To `COc1cnccc1-c1nc2ccc3[nH]ncc3c2c2c1CCCC2` belongs 35.1%; to `O=[N+]([O-])c1ccc(-c2nc(N(CCO)CCO)c3ccccc3n2)o1`, -11.1% (active); to `COc1ccc(NC(=O)Cn2c(=O)sc3c(-c4ccc(Cl)cc4)cc(-c4ccc(Cl)cc4)nc32)cc1`, 80%.
With `O=C(O)c1ccc2c(c1)nc(Nc1cccc(Cl)c1)c1ccncc12` the figure was -28.6% (active).
To `COC(=O)c1c(C)nc(C)c2c1C(=O)C(Br)=C(NCc1ccccc1)C2=O` belongs -30.9% (active).
With `COc1cc(C(=O)Nc2ccc(N(C)C)cc2)cc(OC)c1OC`, the growth is 95.8%.
Turning to `C=C1c2c(C)nn(-c3ccc(C#CCOC4OC(CO)C(O)C(O)C4O)cc3)c2N(C)C23C[C@H]1C1(C)c4c(C)nn(-c5ccc(C#CCOC6OC(CO)C(O)C(O)C6O)cc5)c4N(C)C(C)(C[C@H]12)C3` (stereo not given in full), the growth is -22.8% (active).
Regarding `CCCCCCCCCCCC[n+]1c(C)cc(N)c2ccccc21`, the growth is -44.4% (active).
With `COc1ccc(OC)c(/C=C/c2nc(SC)n(-c3ccc(Cl)cc3)n2)c1` the figure was 65.7%; with `C=C(C)[C@@H]1CC[C@]2(C(=O)NCCCCCCN(CCCN)CCCN)CC[C@]3(C)[C@H](CC[C@@H]4[C@@]5(C)CC[C@H](OCCCN)C(C)(C)[C@@H]5CC[C@]43C)[C@@H]12`, 37% [100 µM].
With `COc1cccc(C=Nc2cc(C(C)C)c(O)cc2C)c1O` the figure was 85.9%.
In the case of `C/C(=N\NC(=O)CC#N)c1cc2cc(Cl)ccc2o1`, the growth is 99.4%.
For the compound `CCOc1cc(/C=N\NC(=O)C[N+](C)(C)C)ccc1O`, the growth is 87.7%.
To `Cc1ccc(C)c2c1sc1nc3n[nH]c(N)c3c(=N)n12` belongs 112%.
With `COc1ccc(C(=O)C(C#N)c2cc(OC)c(OC)c(OC)c2)cc1` (stereo not given) the figure was 96%.
With `O=c1cc(CSc2nnc(-c3ccc(F)cc3)o2)c2ccc3ccccc3c2o1` the figure was 99.9%; with `CCCCC(NC(=O)CN1C(=O)/C(=C/C(C)=C/c2ccccc2)SC1=S)C(=O)O` (stereo not given), 113%.

Source of the values: PubChem BioAssay (NCI).
